The list is not random: actives were taken first. Their share in the collection is about 12%.
Sm TGR inh – qHTS Assay for the Inhibitors of Schistosoma Mansoni Peroxiredoxins. Schistosoma mansoni thioredoxin glutathione reductase (TGR), Q962Y6. purified TGR, DTNB reduction, TNB absorbance 405 nm. Potency, µM (doses to about 114 µM), actives largely listed as inhibitors. hit rate 3% among 360,000. AID 485364, 2010; note: nearly all actives have a fitted effect of over 60% in size
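TGR 20 nM + NADPH 100 uM (dispensed conc.), cpd preinc 15 min RT; start with NADPH (500 uM addition) then DTNB (15 mM addition). Kinetic TNB absorbance, 405 nm filter. Four-parameter Hill fit across titration.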
Pf growth 48h – Primary qHTS for delayed death inhibitors of the malarial parasite plastid, 48 hour incubation. hit rate 5.9% among 310,000. Potency, µM (titrated, usually from 28.7 µM), usual class: inhibitors. P. falciparum luciferase growth in erythrocytes, 48 h
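Firefly luciferase activity from engineered P. falciparum reports growth; inhibitors lower the luminescent signal. Cultures contained 2% hematocrit erythrocytes at 0.1% final parasitemia.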
Pf growth 96h – Primary qHTS for delayed death inhibitors of the malarial parasite plastid, 96 hour incubation; P. falciparum luciferase reporter growth, 96 h; Potency, µM (series often up to 28.7 µM), hits mostly inhibitors; hit rate 6.9% among 320,000; AID 504834, 2011
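Two-generation exposure (96 h) targets delayed-death phenotype. Reporter parasites carrying integrated firefly luciferase, in red cells at 2% hematocrit and 0.05% parasitemia final, kept at 37 C, 5% CO2; luminescence loss indicates inhibition.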
SARS PLpro yeast – qHTS of Yeast-based Assay for SARS-CoV PLP; hit rate 0.19% among 330,000; S. cerevisiae expressing SARS-CoV PLpro, growth rescue; Potency, µM (titrated, usually from 32.9 µM), actives largely listed as activators; AID 485353, 2010; calls by dose curve; note: nearly all actives have a fitted effect of over 55% in size
Of the large screens only hits and unclear results are named; the others gave an inactive call. Unless noted, calls come from the whole dose curve; as a rule, active = well fitted curve in the direction sought with a large enough effect; inconclusive = small, poorly fitted or top-dose-only effect, or another doubt; inactive = no such curve, though single readings can be large; an effect the other way counts as inactive or inconclusive.

CCOc1ccccc1O[C@@H](c1ccccc1)[C@@H]1CNCCO1	Pf growth 48h inconclusive, Pf growth 96h 13µM (no result: Sm TGR inh, SARS PLpro yeast)
O=C1CC(c2ccco2)Sc2nc3ccccc3n21 (centres undefined)	Sm TGR inh 50µM
C[C@@]12C(=O)N(c3ccc(C(F)(F)F)cc3)C(=O)N1[C@@H]1c3ccccc3OC[C@@H]1[C@H]2c1ccccc1	Pf growth 48h inconclusive, Pf growth 96h 4.15µM
CC(=O)c1cccc(NC(=O)CCS(=O)(=O)c2ccc(Br)s2)c1	Sm TGR inh 39.8µM
Cc1ccc(CNc2ncnc3cc(Cl)ccc23)cc1	Pf growth 48h inconclusive, Pf growth 96h inconclusive
CCn1c2ccccc2c2cc(N)ccc21	Pf growth 48h inconclusive, Pf growth 96h 12µM
CCOc1ccc(-c2cc3c(=O)n(CC(=O)NCc4ccccc4)ccn3n2)cc1	none (no result: Pf growth 48h, Pf growth 96h, SARS PLpro yeast)
Cn1c(=NC(=O)CS(=O)(=O)c2ccccc2)sc2ccccc21	none
CCOC(=O)C1=CC(=C2C(=O)N(CC)C(=S)N(CC)C2=O)c2ccccc2O1	Sm TGR inh 25µM, Pf growth 48h inconclusive
CC1(C)CC(=O)C2=C(C1)N(c1ccccc1)C(N)=C(C#N)C2c1cccnc1 (centres undefined)	Pf growth 48h inconclusive, Pf growth 96h 13µM
Cn1cc(S(=O)(=O)N2CCOCC2)cc1C(=O)O	none (no result: Sm TGR inh, Pf growth 48h, Pf growth 96h)
C[C@@H](C(=O)O)c1cccc(C(=O)c2ccccc2)c1	none (no result: Sm TGR inh, SARS PLpro yeast)
Oc1ccc2ccccc2c1C=NC12CN3CCN(CN(C3)C1)C2	Sm TGR inh 44.7µM, Pf growth 48h inconclusive, Pf growth 96h inconclusive
COc1ccc(NC(=O)CCC(=O)c2cccs2)c(OC)c1	none
CCOc1ccc(NC(=O)CSc2ncc3c(n2)-c2ccc(Cl)cc2N(Cc2ccccc2)S3(=O)=O)cc1	none (no result: Pf growth 48h, Pf growth 96h, SARS PLpro yeast)
Cc1ccc(N(C)S(=O)(=O)c2ccc3[nH]cc(C(=O)NCCCN4CCOCC4)c(=O)c3c2)cc1C	Pf growth 48h 2.3µM, Pf growth 96h inconclusive
CCN(CC)CCNC(=O)c1ccc(NC(=O)c2cccc(S(=O)(=O)N3CCc4ccccc43)c2)cc1	Pf growth 48h 0.738µM, Pf growth 96h 1.04µM
CCOC(=O)C1CCCN(C(=O)CCc2nnc(-c3ccc(C(C)=O)s3)o2)C1 (centres undefined)	Sm TGR inh 15.8µM
O=C(CCN1C(=O)/C(=C/c2ccco2)SC1=S)Nc1ccc(C(=O)O)c(O)c1	Sm TGR inh inconclusive
COc1ccc(C(=O)CSc2nnc(CNC(=O)c3ccccc3)o2)cc1	none
CCc1cc(-c2n[nH]c(C)c2-c2ccccc2Cl)c(O)cc1OC	Pf growth 48h inconclusive
C=C(C)CNC(=O)c1ccc2nc(Cc3ccc(OC)cc3)oc2c1	none
Cn1c(=O)c2c(SCC(=O)NCc3ccco3)nc(-c3ccccc3Cl)nc2n(C)c1=O	Pf growth 48h inconclusive, Pf growth 96h inconclusive, SARS PLpro yeast inconclusive
CN1CCc2cc(Cl)c(O)cc2[C@@H](c2ccccc2)C1	none (no result: Pf growth 48h, Pf growth 96h)
O=C(O)CNC(=O)c1ccccc1I	none (no result: Sm TGR inh, SARS PLpro yeast)
Cc1ccc(C)c(SCC(=O)Nc2cccc(S(=O)(=O)NC3=NCCCCC3)c2)c1	none
COc1cccc(/C(O)=C/c2nc3ccc(C(=O)NCCc4cccc(C)c4)cc3[nH]c2=O)c1	Pf growth 48h 8.3µM
CCOC(=O)C1(C(C)(C)CC)CC(CSc2nc3ccccc3[nH]2)OC1=O (centres undefined)	Pf growth 48h 8.3µM
Cc1c(NC(=O)OCCNC(=O)Nc2ccccc2)sc(=S)n1C	Pf growth 96h 4.7µM
Cc1cc(=O)oc2c3c(cc(OCC(=O)NCc4ccncc4)c12)OC(C)(C)CC3	Pf growth 48h inconclusive, Pf growth 96h 10µM
Cc1ccc(-c2cc(-c3ccco3)c3c(N)c(C(=O)NN)oc3n2)cc1	Pf growth 48h 4.65µM, Pf growth 96h inconclusive
Cc1cccc(NC(=O)COC(=O)CCc2c[nH]c3ccccc23)c1C	Pf growth 48h 13µM, Pf growth 96h inconclusive
CCOC(=O)[C@H]1[C@H]2COc3ccccc3[C@@H]2N2C(=O)c3cc(C)ccc3NC(=O)[C@@]12C	Pf growth 48h inconclusive, Pf growth 96h 13.1µM
Cc1ccc2[nH]c(=O)c(CN(Cc3ccco3)S(=O)(=O)c3c(C)ccc4nsnc34)cc2c1	Sm TGR inh 28.2µM
CC(=O)N1CCc2c(sc3c2c(=O)n(-c2ccc(C)cc2)c(=O)n3CC(=O)Nc2ccccc2)C1	none (no result: Pf growth 48h, Pf growth 96h, SARS PLpro yeast)
N=c1c2c(n(Cc3ccc(F)cc3)c3c1CCC3)CCC2	Pf growth 48h 0.12µM
O=C(Nc1ccc(OC(=O)c2ccco2)cc1)c1ccco1	Pf growth 96h inconclusive
CCOc1ccccc1-c1nnc(SCC(=O)NC2(C#N)CCCC2)o1	Pf growth 48h inconclusive, Pf growth 96h 9.28µM
O=C(NC1CCOC1)c1ccc(OC2CCN(CCc3ccccc3)CC2)cc1 (centres undefined)	Pf growth 96h 2.3µM
Cc1nn(C)c(C)c1NS(=O)(=O)c1c(C)n[nH]c1C	none (no result: Sm TGR inh, Pf growth 48h, Pf growth 96h)
Cc1nc(/N=C(\N)Nc2ccccc2)nc2ccccc12	none
CCOc1ccccc1NC(=O)NNC(=O)c1ccc2ccccc2c1	none
COCCNC(=O)CN1CCN(C(c2ccccc2)c2ccccc2)CC1	Pf growth 48h inconclusive, Pf growth 96h inconclusive
CN(C)c1ccc(C2CC(c3cccc(NS(C)(=O)=O)c3)=NN2C(=O)c2ccccc2)cc1 (centres undefined)	Pf growth 48h inconclusive
CN1CCN(c2cc(-c3cc(O)c4ncccc4c3)ccn2)CC1	Pf growth 48h 11.7µM, Pf growth 96h inconclusive
O=C(NCCNC(=O)c1ccccn1)c1ccc(-c2ccccc2)cc1	Pf growth 48h inconclusive
CCC(CO)Oc1cc(NCc2ccccc2Cl)c2ncn(C(C)C)c2c1 (centres undefined)	Pf growth 48h 3.3µM, Pf growth 96h inconclusive
O=C(CN1CC[n+]2c(-c3cccs3)csc21)c1ccc(Br)cc1	Pf growth 48h 13µM
COc1ccc(-c2nc(S(=O)(=O)c3ccc(C)cc3)c(NCc3ccccc3)o2)cc1	Sm TGR inh 13µM (no result: Pf growth 48h, Pf growth 96h, SARS PLpro yeast)
COc1ccc(C2=NNC(=Nc3cc(S(=O)(=O)N(C)C)ccc3C)SC2)c(OC)c1	Pf growth 48h 1.65µM
COc1ccc(-c2cc(CNC(=O)CCl)on2)cc1	Sm TGR inh 35.5µM, Pf growth 48h 2.94µM, Pf growth 96h 1.47µM
Cc1ccc(Cl)cc1N1CCN(C(c2ccc(C#N)cc2)c2nnnn2C2CCCC2)CC1 (centres undefined)	Pf growth 48h 2.3µM
Cc1ccccc1-n1c(-c2ccoc2)nc2ccccc2c1=O	Pf growth 96h 4.15µM

Assay outcomes deposited in PubChem BioAssay by National Center for Advancing Translational Sciences (NCATS).
